Data taken from PubChem BioAssay (NCI).
Where “and” joins values, the source holds several entries; their conditions need not be identical. Identical values can stand only once. This is part of a sample that, as a whole, favours compounds with a hit. Of some 79,000 tested, about 15% had one in any assay. Some structures have more than one record in an assay (separate samples or runs), and their calls can disagree. Calls of active or inactive are those of the source. Cut-off read from the data, not from the text of the source: active = growth inhibition above about 70%; inactive = the rest.

How the values were obtained:
[1] = NCI Yeast Anticancer Drug Screen. Data for the mec2-1 strain (AID 157); conditions: S. cerevisiae mec2-1 strain, stronger effect = higher value
Method in brief: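 Cells of the genetically defined mec2-1 yeast strain are incubated with test compound. Inhibition of growth is calculated against vehicle-treated controls.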

[2] = NCI Yeast Anticancer Drug Screen. Data for the rad14 strain (AID 159);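 note: 0% = growth of vehicle-treated control cultures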; conditions: S. cerevisiae rad14 strain growth inhibition, stronger effect = higher value
Method in brief: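 Compound-treated yeast with a defined DNA-repair lesion; growth inhibition normalised to vehicle-treated cultures.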

[3] = NCI Yeast Anticancer Drug Screen. Data for the CLN2oe strain (AID 163);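 note: 0% = growth of vehicle-only control cultures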; conditions: S. cerevisiae CLN2oe strain, stronger effect = higher value
Method in brief: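 Strain altered in cell-cycle control, incubated with compound; growth compared to solvent-treated controls.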

[4] = NCI Yeast Anticancer Drug Screen. Data for the cln2 rad14 strain (AID 165);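 note: 0% = growth equal to vehicle treated cultures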; conditions: S. cerevisiae cln2 rad14 strain, stronger effect = higher value
Method in brief: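 The screen exposed genetically defined yeast (cln2 rad14) to test compounds and scored growth inhibition relative to vehicle-treated controls.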

[5] = NCI Yeast Anticancer Drug Screen. Data for the bub3 strain (AID 167); conditions: S. cerevisiae bub3 mutant strain, stronger effect = higher value
Method in brief: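 Growth of a checkpoint-deficient yeast mutant is measured after compound exposure. Values represent inhibition relative to vehicle.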

[6] = NCI Yeast Anticancer Drug Screen. Data for the wt2 strain (AID 169);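 note: 0% = growth of vehicle-treated yeast cultures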; conditions: S. cerevisiae wt2 strain growth inhibition, stronger effect = higher value
Method in brief: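 Steps: yeast strain treated with compound; growth recorded; inhibition calculated relative to cultures given vehicle alone.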

[7] = NCI Yeast Anticancer Drug Screen. Data for the mlh1 strain (AID 171);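 note: 0% = growth of vehicle-treated control cultures of the same strain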; conditions: S. cerevisiae mlh1 strain growth inhibition, stronger effect = higher value
Method in brief: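 Yeast screen: mutant strain plus compound, growth scored against vehicle control wells.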

[8] = NCI Yeast Anticancer Drug Screen. Data for the sgs1 strain (AID 173);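 note: 0% = growth of vehicle-only control cultures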; conditions: S. cerevisiae sgs1 mutant, stronger effect = higher value
Method in brief: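 Inhibition of yeast growth served as the measure. The mutant strain was treated with each compound, and growth was normalised to cultures receiving vehicle alone.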

[9] = NCI Yeast Anticancer Drug Screen. Data for the mlh1 rad18 strain (AID 175); conditions: S. cerevisiae mlh1 rad18 strain growth inhibition, stronger effect = higher value
Method in brief: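 Compound-treated yeast growth, normalised to vehicle controls. Strain bears defined DNA repair mutations.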

[10] = NCI Yeast Anticancer Drug Screen. Data for the rad18 strain (AID 177); conditions: S. cerevisiae rad18 mutant growth inhibition, stronger effect = higher value
Method in brief: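 Inhibition values reflect reduced yeast growth compared with vehicle-treated controls, using a strain engineered with a DNA damage repair defect.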

[11] = NCI Yeast Anticancer Drug Screen. Data for the wt1 strain (AID 149);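 note: 0% = growth of vehicle-treated wt1 cultures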; conditions: S. cerevisiae wt1 strain (SPY 50644) growth inhibition, stronger effect = higher value
Method in brief: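 Readout: yeast growth inhibition, normalised to vehicle controls, in the wt1 strain exposed to test compounds.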

[12] = NCI Yeast Anticancer Drug Screen. Data for the rad50EPP+ strain (AID 151);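 note: 0% = growth of vehicle-treated control cultures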; conditions: S. cerevisiae rad50 mutant strain, stronger effect = higher value
Method in brief: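 Strain rad50EPP+; compound exposure; % growth inhibition vs vehicle.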

[13] = NCI Yeast Anticancer Drug Screen. Data for the mgt1 strain (AID 153); conditions: S. cerevisiae mgt1 mutant growth inhibition, stronger effect = higher value
Method in brief: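 Read-out: yeast growth inhibition vs vehicle control. Strain mgt1, drawn from a panel altered in DNA damage repair or cell cycle control.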

[14] = NCI Yeast Anticancer Drug Screen. Data for the rad50 strain (AID 155);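 note: 0% = growth of vehicle-only cultures of the same strain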; conditions: S. cerevisiae rad50 strain growth inhibition, stronger effect = higher value
Method in brief: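 Compounds were tested on a yeast strain with an engineered DNA damage repair alteration; the reported value is growth inhibition normalised to vehicle treatment.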

[15] = NCI Yeast Anticancer Drug Screen. Data for the sgs1 mgt1 strain (AID 161);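 note: 0% = growth of cultures given vehicle only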; conditions: S. cerevisiae sgs1 mgt1 strain, stronger effect = higher value
Method in brief: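 Mutant yeast exposed to compound; growth scored against vehicle-only wells.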

[16] = at 5.0 µM (retest, dose inferred, filed as 0.5)
[17] = at 50.0 µM (retest, dose inferred, filed as 5.0)

Measured: growth inhibition

CN(C)CCOC1(Cc2ccc(F)cc2)CCC(C(C)(C)C)CC1 (stereo unspecified)
inactive: [2]; at 1.2 µM 6% | [2]; at 3.7 µM 7% | [2]; at 11.0 µM 10% | [2]; at 33.0 µM 66% | [3]; at 1.2 µM -5% | [3]; at 3.7 µM -5% | [3]; at 11.0 µM -5% | [3]; at 33.0 µM -2% | [4]; [16] 17% and -22% | [4]; [17] 34% and 51% | [5]; at 1.2 µM -4% | [5]; at 3.7 µM -4% | [5]; [16] 10% and -19% | [5]; at 11.0 µM -1% | [5]; at 33.0 µM 7% | [6]; at 1.2 µM 1% | [6]; at 3.7 µM -1% | [6]; at 11.0 µM -1% | [6]; at 33.0 µM 16% | [7]; at 1.2 µM 2% | [7]; at 3.7 µM 7% | [7]; at 11.0 µM 11% | [7]; at 33.0 µM 58% | [8]; at 1.2 µM 32% | [8]; at 3.7 µM 16% | [8]; at 11.0 µM 18% | [8]; at 33.0 µM 56% | [9]; [16] 7% and -11% | [10]; at 1.2 µM -9% | [10]; at 3.7 µM -23% | [10]; at 11.0 µM -2% | [10]; at 33.0 µM 18%
active: [1]; at 100.0 µM 98% | [2]; at 100.0 µM 98% | [3]; at 100.0 µM 98% | [5]; at 100.0 µM 98% | [6]; at 100.0 µM 99% | [7]; at 100.0 µM 98% | [8]; at 100.0 µM 99% | [9]; [17] 94% and 99% | [9]; at 50.0 µM 97.8% and 99.3% | [10]; at 100.0 µM 98%
56% (inactive) and 99% (active): [5]; [17]
15.3% (inactive) and 99.3% (active): [4]; at 50.0 µM
46.3% (inactive) and 99.2% (active): [5]; at 50.0 µM

COC(=O)/C=C(/CC(=O)OC)C(=O)OC
inactive: [11]; at 1.2 µM -2% | [11]; at 3.7 µM 0% | [11]; at 11.0 µM -1% | [11]; at 33.0 µM -3% | [11]; at 100.0 µM -3% | [12]; at 1.2 µM 2% | [12]; at 3.7 µM -2% | [12]; at 11.0 µM -1% | [12]; at 33.0 µM -1% | [12]; at 100.0 µM -3% | [13]; at 1.2 µM -3% | [13]; at 3.7 µM 0% | [13]; at 11.0 µM 0% | [13]; at 33.0 µM 0% | [13]; at 100.0 µM -3% | [14]; at 1.2 µM 0% | [14]; at 3.7 µM -44% | [14]; [16] 59% | [14]; at 11.0 µM 4% | [14]; at 33.0 µM -4% | [14]; [17] 3% | [14]; at 50.0 µM 16.6% | [14]; at 100.0 µM -4% | [1]; at 1.2 µM -1% | [1]; at 3.7 µM -3% | [1]; [16] 12% | [1]; at 11.0 µM 1% | [1]; at 33.0 µM 0% | [1]; [17] 6% | [1]; at 50.0 µM 9.4% | [1]; at 100.0 µM -3% | [2]; at 1.2 µM 0% | [2]; at 3.7 µM 1% | [2]; at 11.0 µM 2% | [2]; at 33.0 µM 3% | [2]; at 100.0 µM -1% | [15]; [17] 15% | [15]; at 50.0 µM -8.4% | [3]; at 1.2 µM 0% | [3]; at 3.7 µM -4% | [3]; at 11.0 µM 0% | [3]; at 33.0 µM -2% | [3]; at 100.0 µM -2% | [4]; [16] 15% | [4]; [17] -1% | [5]; at 1.2 µM -4% | [5]; at 3.7 µM -3% | [5]; [16] 9% | [5]; at 11.0 µM -2% | [5]; at 33.0 µM -2% | [5]; [17] 15% | [5]; at 50.0 µM -15.2% | [5]; at 100.0 µM -1% | [6]; at 1.2 µM -3% | [6]; at 3.7 µM 8% | [6]; at 11.0 µM 0% | [6]; at 33.0 µM -1% | [6]; at 100.0 µM -1% | [7]; at 1.2 µM -2% | [7]; at 3.7 µM -1% | [7]; at 11.0 µM 0% | [7]; at 33.0 µM 0% | [7]; at 100.0 µM -2% | [8]; at 1.2 µM 0% | [8]; at 3.7 µM 1% | [8]; at 11.0 µM 3% | [8]; at 33.0 µM 2% | [8]; at 100.0 µM 3% | [9]; [16] 33% | [9]; [17] 1% | [9]; at 50.0 µM 10.8% | [10]; at 1.2 µM 3% | [10]; at 3.7 µM 2% | [10]; at 11.0 µM 1% | [10]; at 33.0 µM 1% | [10]; at 100.0 µM -4%
active: [15]; [16] 90% | [4]; at 50.0 µM 77.8%

Clc1ccc(NCNC2Nc3ccccc3N2)cc1Cl
inactive: [11]; at 1.2 µM 2% | [11]; at 3.7 µM 7% | [11]; at 11.0 µM 8% | [12]; at 1.2 µM 8% | [12]; at 3.7 µM 16% | [14]; at 1.2 µM -1% | [14]; at 3.7 µM -3% | [14]; [16] 4% | [14]; at 11.0 µM 17% | [14]; at 50.0 µM 25.6% | [1]; at 1.2 µM 0% | [1]; at 3.7 µM 5% | [1]; [16] -6% | [1]; at 11.0 µM 17% | [1]; at 50.0 µM 9.15% | [2]; at 1.2 µM 0% | [2]; at 3.7 µM 3% | [2]; at 11.0 µM 13% | [15]; [16] 18% | [15]; at 50.0 µM 8.15% | [3]; at 1.2 µM -5% | [3]; at 3.7 µM -13% | [3]; at 11.0 µM -3% | [4]; [16] 20% | [4]; at 50.0 µM -9.7% | [5]; at 1.2 µM 1% | [5]; at 3.7 µM -8% | [5]; [16] 26% | [5]; at 11.0 µM -2% | [5]; at 50.0 µM 10.2% | [6]; at 1.2 µM -4% | [6]; at 3.7 µM -1% | [6]; at 11.0 µM 9% | [7]; at 1.2 µM -2% | [7]; at 3.7 µM 0% | [7]; at 11.0 µM 13% | [8]; at 1.2 µM 1% | [8]; at 3.7 µM 5% | [8]; at 11.0 µM 34% | [9]; [16] 55% | [9]; at 50.0 µM 29.8% | [10]; at 1.2 µM 27% | [10]; at 3.7 µM 65%
active: [11]; at 33.0 µM 81% | [11]; at 100.0 µM 99% | [12]; at 11.0 µM 88% | [12]; at 33.0 µM 98% | [12]; at 100.0 µM 98% | [14]; at 33.0 µM 93% | [14]; [17] 99% | [14]; at 100.0 µM 98% | [1]; at 33.0 µM 93% | [1]; [17] 99% | [1]; at 100.0 µM 98% | [2]; at 33.0 µM 96% | [2]; at 100.0 µM 99% | [15]; [17] 99% | [3]; at 33.0 µM 89% | [3]; at 100.0 µM 98% | [4]; [17] 83% | [5]; at 33.0 µM 91% | [5]; [17] 99% | [5]; at 100.0 µM 99% | [6]; at 33.0 µM 91% | [6]; at 100.0 µM 98% | [7]; at 33.0 µM 71% | [7]; at 100.0 µM 99% | [8]; at 33.0 µM 92% | [8]; at 100.0 µM 99% | [9]; [17] 98% | [10]; at 11.0 µM 92% | [10]; at 33.0 µM 96% | [10]; at 100.0 µM 98%
